ELG1 genotox: induces genotoxicity in HEK293T cells with luciferase-tagged ELG1; Potency, µM (top dose mostly 46 µM), for the others: at the top dose activity change, positive = activation, usual class: activators; AID 504466; hit rate 1.3% among 330,000; HEK293T ELG1-luciferase reporter, luminescence, 16 h; note: % of control where 0% means no effect; nearly all actives have a fitted effect of over 60% in size
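ELG1-luciferase HEK293T cells, 2,000/well; compound pinned in; 16 hr, 37 °C, 5% CO2; ONE-Glo, 30 min RT; luminescence on CCD imager.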
MCF10A rereplic: DNA re-replication induction in MCF 10a cells; MCF 10A DNA re-replication, Hoechst nuclear intensity, 48 h; Potency, µM (highest dose often 46.1 µM), for inactives: at the highest dose activity, positive = re-replication, usual class: activators; hit rate 2.9% among 350,000; note: % of control where 0% means no effect; nearly all actives have a fitted effect of over 50% in size
SW480 rereplic: induces DNA re-replication in SW480 colon adenocarcinoma cells; Potency, µM (highest dose often 46.1 µM), for inactives: at the highest dose re-replication activation, actives largely listed as activators; hit rate 1.8% among 340,000; SW480 DNA re-replication, Hoechst DNA content imaging, 48 h; note: % of control where 0% means no effect; nearly all actives have a fitted effect of over 55% in size
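DNA re-replication was detected as more nuclei of elevated Hoechst intensity after 48 hr exposure to compound (23 nL pinned per well of 250 cells).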
ELG1 repair inh: ELG1-dependent DNA repair inhibition | hit rate 2.3% among 330,000 | AID 504467 | Potency, µM (series often up to 46.1 µM), for inactives: at the top dose activity change, negative = inhibition, usual class: inhibitors | HEK293T ELG1-luciferase reporter, luminescence, 16 h; DNA damage induced by 5-fluorouridine; note: % is set by controls: 0 for no effect and ±100 for the full control effect; nearly all actives have a fitted effect of over 55% in size
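Luminescence from the luciferase reporter, measured 30 min after ONE-Glo reagent at room temperature, was the read-out. Beforehand, 2,000 cells per well were exposed for 16 hr at 37 °C to 5-fluorouridine together with compound or vehicle.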
A-T KAP1 phos: potential ataxia-telangiectasia treatment; F2112 A-T fibroblasts, KAP-1 phosphorylation AlphaLISA; neocarzinostatin DNA damage 30 min before lysis; Potency, µM (series often up to 57.5 µM), without a hit: at the top dose activation, most hits filed as activators; hit rate 0.19% among 320,000; AID 485349; note: % of control where 0% means no effect; nearly all actives have a fitted effect of over 45% in size
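ATM-like activity read as KAP-1 phosphorylation via AlphaLISA donor/acceptor antibody pairs after lysis and 6 hr at 25C. Cells were ATM-null patient fibroblasts (F2112, hTERT), dosed 60 min, then exposed to the DSB inducer NCS for 30 min.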
p53 reactivation: restores transcriptional activity of mutant p53 | H1299 p53-A138V BP100-luciferase reporter, luminescence, 24 h | Potency, µM (titrated, usually from 92.2 µM), for the others: at the highest dose activity change, positive = activation, most hits filed as activators | hit rate 0.063% among 320,000 | AID 504706; note: % of control where 0% means no effect; nearly all actives have a fitted effect of over 45% in size
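p53-null H1299 cells stably carrying temperature-sensitive p53-A138V and a BP100-luciferase reporter were pinned with compounds (4-point, 1:5 series) and held 24 hrs at 37 deg C. Luminescence was read 10 min after detection reagent.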
An asterisk follows results filed as active; ? = inconclusive; . = not tested or not shown; [ ] = dose if it differs, or a comment. In the library only some 7.1% were active in any assay of this set; here they are far more common. Calls come from the whole dose curve; as a rule, active = well fitted curve in the direction sought with a large enough effect; inconclusive = small, poorly fitted or top-dose-only effect, or another doubt; inactive = no such curve, though single readings can be large; an effect the other way counts as inactive or inconclusive. Potency is the fitted concentration of half-maximal effect.

SMILES | ELG1 genotox | MCF10A rereplic | SW480 rereplic | ELG1 repair inh | A-T KAP1 phos | p53 reactivation
O=C(COC(=O)c1nc(Cl)c(Cl)c(Cl)c1Cl)NCc1ccccc1 | -3% | ? | 16µM* | ? | -3% | ?
Cc1ccc(C(=O)c2cc([N+](=O)[O-])ccc2N2CCCCC2)cc1C | 12% | ? | 1.8µM* | ? | -6% | 5%
Cc1cc2nc(NCCCO)n(CC(=O)c3cc(C(C)(C)C)c(O)c(C(C)(C)C)c3)c2cc1C | 2% | 22% | ? | -7% | 4% | 6%
Cc1ccc(C(=O)N/C(=C\c2ccco2)C(=O)N2CCCCC2)cc1 | 4% | -1% | -7% | 4% | 1% | -1%
Cc1ccc(NS(=O)(=O)c2ccc(Cl)c(C(=O)Nc3ccccc3-c3nc4ccccc4[nH]3)c2)cc1C | -9% | 5.2µM* | 8.2µM* | 9.2µM* | 0% | 9%
Cc1ccccc1-n1c2nc(=O)n(C)c(=O)c-2cc2ccccc21 | 3% | 21µM* | 18µM* | 2% | -12% | -7%
CN(c1ccccc1C(=O)O)S(C)(=O)=O | 2% | 0% | -4% | 1% | 5% | 3%
S=C(Nc1ccccc1Cl)N1CCCC(c2ccccc2)=N1 | -5% | 13µM* | ? | 0% | 8% | 8%
CCOc1ccc(NC(=O)CN(C)C(=O)c2ccccc2OCc2cccc(C)c2)cc1OCC | -1% | ? | ? | 10µM* | -3% | 0%
COc1cc(CC(=O)NCc2ccc3c(c2)OCO3)cc(OC)c1OC | 1% | -10% | -6%[9.22 µM] | 0% | -7% | 4%
CCOc1ccc(N2C(=O)c3ccccc3C2O)cc1 (configuration not stated) | 9.2µM* | 3% | -1% | ? | -5% | ?
CCOC(=O)C1(Cc2ccccc2C)CCCN(C(=O)c2ccc3nccnc3c2)C1 (configuration not stated) | -23% | ? | 1% | 23µM* | -3% | -12%
COc1cc(-c2nnc(-c3cccs3)o2)cc(OC)c1OC | 6% | 21% | -2% | ? | -4% | 3%
Cc1ccsc1/C=N/Nc1nc(=O)[nH]nc1C | ? | -3% | 6.5µM* | ? | -2% | 29%
COCCNC(=O)C(c1ccc(C)o1)N(Cc1ccco1)C(=O)c1snc(C(N)=O)c1N (configuration not stated) | -2% | 1% | 1% | -28% | . | 12%
Fc1ccccc1Nc1nc(-c2ccncc2)nc2ccccc12 | -6% | -1% | -1% | 2.6µM* | 9% | 2%
COc1ccc(C(=O)NCCc2c[nH]c3ccccc23)cc1[N+](=O)[O-] | -14% | 4% | -4%[9.22 µM] | ? | 0% | 6%
CS(=O)(=O)c1ccc(C(=O)Nc2nc(-c3ccco3)c(-c3ccco3)s2)cc1 | 1% | ? | 8% | 2% | -3% | -4%
Cc1ccc(-n2ncc3c(NCc4cccnc4)ncnc32)cc1C | 9.2µM* | 12% | -1% | ? | 1% | ?
COc1cc(CNC(C)(C)CO)cc(Br)c1OCc1ccc(Cl)cc1 | 5% | ? | ? | 4% | -4% | 2%
O=c1c2ccccc2oc2cc(OCc3cccc(F)c3)cc(O)c12 | -2% | -4% | -10% | 3% | 4% | 7%
COc1ccc(N2CCN(C(=O)c3ccc(Cn4c(=S)[nH]c5ccc(N6CCOCC6)cc5c4=O)cc3)CC2)cc1 | 8% | ? | -7% | ? | 2% | 4%
CCC1C/C(=C/c2ccco2)C(=O)/C(=C/c2ccco2)C1 (configuration not stated) | 6% | . | . | ? | 9% | ?
COc1cc(C2C(C#N)=C(N)N(N(C)C)C3=C2C(=O)CC(C)(C)C3)ccc1O (configuration not stated) | 0% | -5% | 3% | 20% | 3% | -5%
O=C(Nc1ncc(Cc2ccccc2Cl)s1)C1CCCO1 (configuration not stated) | ? | 1% | 3% | ? | 2% | 14µM*
SMILES | ELG1 genotox | MCF10A rereplic | SW480 rereplic | ELG1 repair inh | A-T KAP1 phos | p53 reactivation
Cc1cccc(C(=O)OC(C)C(=O)N2CCc3ccccc3C2)c1C (configuration not stated) | 0% | -1% | 2% | 4% | 13% | -2%
CSc1ccccc1NC(=O)c1cc(-c2cccs2)on1 | 3% | ? | -5% | ? | 4% | ?
CCCc1cc(C(=O)Nc2ccc(F)cc2F)no1 | 12µM* | 2% | -14% | ? | 16% | ?
CCC(C)Sc1cc(C(F)(F)F)c(C(=O)Nc2ccc(Cl)cc2)cn1 (configuration not stated) | -7% | ? | 16% | -19% | 4% | 2%
O=c1c2ccccc2nc(SCc2ccccc2)n1CC1CCCO1 (configuration not stated) | -4% | 10% | -9% | 4% | 14µM* | 0%
CCC(C)c1ccccc1NC(=O)c1cc2cccc([N+](=O)[O-])c2[nH]1 (configuration not stated) | -10% | ? | 5% | 21µM* | -8% | 23%
c1cnc(SCCOc2cccc3ccccc23)nc1 | 12µM* | 14% | 0% | ? | 23% | 13%
Cc1ccc(S(=O)(=O)NC2CC(C)(C)N(O)C(C)(C)C2)cc1 | 0% | 1% | 3% | -1% | 5% | -5%
CC(C)(C)NC(=O)NC(=O)CSc1cccc(C(F)(F)F)c1 | -2% | 6%[9.22 µM] | -53% | 8% | 8% | -7%
COC(=O)C1=CN(Cc2ccccc2)C=C(C(=O)OC)C1c1ccc(OC)c(OC)c1 | -1% | 14% | 9% | 0% | -7% | 5%
COc1cccc(CN2C(=O)C(C)N(C(=O)c3ccccc3)c3ccccc32)c1 (configuration not stated) | -6% | 15% | ? | ? | -1% | 2%
CCOc1cc(N2CCOCC2)c(OCC)cc1NCC(=O)N1CCN(Cc2ccccc2)CC1 | -1% | 24% | -137% | 8.2µM* | -2% | -3%
COc1ccc2[nH]c(C(=O)N3CCC(Cc4ccccc4)CC3)cc2c1 | 7% | 10% | -1% | -5% | -3% | 1%
CC(=O)Nc1cccc(Oc2ccc(-c3noc(C)n3)cc2)c1 | 9.2µM* | ? | 4% | ? | 2% | ?
COc1ccc(NC(=O)CC(c2ccc(F)cc2)c2ccc(OC(C)C)cc2)cc1 (configuration not stated) | -2% | 18µM* | 3% | 5% | 3% | -5%
O=C(c1cccc(S(=O)(=O)NCc2ccccc2)c1)N1CCN(c2ccccc2Cl)CC1 | . | ? | 16µM* | . | . | .
O=C1CC(c2cccs2)c2cc3c(cc2N1)OCCO3 (configuration not stated) | -1% | 18µM* | 4% | -6% | 3% | 9%
CC(=O)c1sc(NC(=O)c2ccccc2F)nc1C | 2.9µM* | 0% | -8% | ? | -3% | 15%
CCOC(=O)c1cc2c(=O)n3ccccc3nc2n(C)c1=NC(=O)c1c(-c2c(F)cccc2Cl)noc1C | . | 23µM* | 1.3µM* | . | . | .
Cc1ccccc1-n1nc2c(c1NC(=O)C1CCCC1)CS(=O)(=O)C2 | 0% | 18µM* | -1% | 13% | 28% | 6%

Screening results as filed in PubChem.
